# Measurements reported in PubChem BioAssay (Tox21).
# Results filed as inconclusive are left out. A number with no mark means an inactive call. The call rests on the fitted dose curve; in most records, active means well fitted curve in the direction sought with a large enough effect in the repeat runs; inconclusive means weak or mixed curves; inactive means no such curve, though single readings can be large; an effect the other way counts as inactive or inconclusive.
# Assay: qHTS assay to identify small molecule antagonists of the retinoic acid receptor (RAR) signaling pathway (AID 1159552; further: nearly all actives have a fitted effect of over 50% in size)
# Details: C3RL4 RARE luciferase reporter, retinol-stimulated, 6 h; series mostly up to 92.4 µM; activity, negative = inhibition: at the top concentration
# Procedure, shortened: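 Retinol signaling pathway inhibitors screened in C3RL4 RARE-luciferase reporter cells seeded overnight at 37 C, then compounds added with 1 uM (final) retinol as pathway substrate. After 6 hr at 37 C, luciferase luminescence read after 30 min at room temperature.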
# On the % scale 0 is the no-effect control and ±100 the full control effect.
row,SMILES,"activity, negative = inhibition"
1,CC(CN=Cc1ccccc1O)N=Cc1ccccc1O (configuration not stated),80.7%
2,CCC(C)CCCC(C)(C)O (configuration not stated),8.71%
3,CO[C@@H]1[C@@H](O[C@@H]2O[C@H](C)[C@@H](O[C@H]3C[C@@](C)(O)[C@@H](O)[C@H](C)O3)[C@H](N(C)C)[C@H]2O)[C@@H](CC=O)C[C@@H](C)[C@@H](O[C@@H]2CC[C@H](N(C)C)[C@@H](C)O2)/C=C/C=C/C[C@@H](C)OC(=O)C[C@H]1OC(C)=O,-13.1% [at 42.5 µM]
4,CCCCOC(=O)C(C)Oc1ccc(Oc2ccc(C(F)(F)F)cn2)cc1 (configuration not stated),6.23%
5,O=C(O)CNc1ccccc1,49.1%
6,CC1=C(C)C(=O)C(CCCCC#CCCCC#CCO)=C(C)C1=O,3.42% [at 42.5 µM]
7,CCCCCCCCC(=O)OCC(C)OC(=O)CCCCCCCC (configuration not stated),8.3%
8,Cc1cc(C)n(CO)n1,4.06%
9,OCCCO,1.77%
10,CCCCOC(=O)CC#N,180%
11,CCN(CCCCOC(=O)c1ccc(OC)c(OC)c1)C(C)Cc1ccc(OC)cc1 (configuration not stated),18.4% [at 42.5 µM]
12,C[C@H](CN1CCCC1)C(=O)c1ccc(C(F)(F)F)cc1,10.8% [at 42.5 µM]
13,O=C1OC(=O)C2CC=CCC12 (configuration not stated),26.6%
14,C=CCCC,23.8%
15,C=C(C)C(=O)OCCCCCCCCCCOC(=O)C(=C)C,55.9%
16,CC(O)CN (configuration not stated),-5.92%
17,COC(=O)C(C)(C)C,76.5%
18,Cc1cc(N)n(-c2ccccc2)n1,64.9%
19,CC[C@H](NC(C)C)[C@H](O)c1ccc(O)c2[nH]c(=O)ccc12,-2.41% [at 42.5 µM]
20,O=C(OCCOCCOCCOC(=O)c1ccccc1)c1ccccc1,93.3%
21,CCCN(C1CCN(C(=O)C2CCNCC2)CC1)[C@@H]1CCc2ccc(OC)cc2C1,-0.952%

# Assay: qHTS assay to identify small molecule agonists of the retinoic acid receptor (RAR) signaling pathway (AID 1159553)
# Details: C3RL4 RARE luciferase reporter, agonist, 6 h; series mostly up to 73.3 µM; activation: at the top concentration
# Procedure, shortened: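 RARE-luc C3RL4 cells; overnight attachment 37 C/5% CO2; compound (DMSO) 6 hr; luciferase reagent, 30 min RT; luminescence read-out.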
row,SMILES,activation
1,CC(CN=Cc1ccccc1O)N=Cc1ccccc1O (configuration not stated),3.67%
2,CCC(C)CCCC(C)(C)O (configuration not stated),-2.46%
3,CO[C@@H]1[C@@H](O[C@@H]2O[C@H](C)[C@@H](O[C@H]3C[C@@](C)(O)[C@@H](O)[C@H](C)O3)[C@H](N(C)C)[C@H]2O)[C@@H](CC=O)C[C@@H](C)[C@@H](O[C@@H]2CC[C@H](N(C)C)[C@@H](C)O2)/C=C/C=C/C[C@@H](C)OC(=O)C[C@H]1OC(C)=O,-4.12%
4,CCCCOC(=O)C(C)Oc1ccc(Oc2ccc(C(F)(F)F)cn2)cc1 (configuration not stated),-0.172%
5,C=CC(C)CCC=C(C)C (configuration not stated),-0.192%
6,CC1=C(C)C(=O)C(CCCCC#CCCCC#CCO)=C(C)C1=O,-0.548%
7,CCCCCCCCC(=O)OCC(C)OC(=O)CCCCCCCC (configuration not stated),0.534% [at 94.8 µM]
8,Cc1cc(C)n(CO)n1,1.41%
9,CCN(CCCCOC(=O)c1ccc(OC)c(OC)c1)C(C)Cc1ccc(OC)cc1 (configuration not stated),0.309%
10,C[C@H](CN1CCCC1)C(=O)c1ccc(C(F)(F)F)cc1,0.179%
11,O=C1OC(=O)C2CC=CCC12 (configuration not stated),-2% [at 94.8 µM]
12,C=CCCC,-0.923% [at 94.8 µM]
13,CC(O)CN (configuration not stated),-0.0202%
14,COC(=O)C(C)(C)C,0.312% [at 94.8 µM]
15,Nc1cccc2c(=O)[nH][nH]c(=O)c12,-1.58% [at 94.8 µM]
16,CCCN(C1CCN(C(=O)C2CCNCC2)CC1)[C@@H]1CCc2ccc(OC)cc2C1,5.89%
